# The whole screen tested about 13,000 compounds, of which about 3,200 (25%) showed an effect of 50% or more. This is one part of the list.
# System: P. falciparum stage V gametocytes
# Design: BacTiter-Glo ATP luminescence viability of purified stage V gametocytes in 384-well plates, per cent inhibition versus DMSO
# Settings: 48 h, 5 µM; inhibitor
row,Compound,% Inhibition [%]
1,CCC(C)(C)C1CCc2[nH]c3ccccc3c(=O)c2C1 (stereo not drawn) [TCMDC-125226],30.2
2,COc1ccc(N2CCN(c3nc(N)c4cc(OC)c(OC)cc4n3)CC2C)cc1 (stereo not shown) [TCMDC-131887],-85.18
3,COc1cc(NC(=O)/C=C/c2cc(F)cc(F)c2F)cc(OCCN2CCN(CCN3CCOCC3)CC2)c1 [TCMDC-140930],-13.83
4,CNC(=O)c1ccccc1Nc1nc(Nc2ccc(N3CCN(C)CC3)nc2)ncc1C [TCMDC-134123],57.48
5,O=C(Nc1ccc(OC2CCN(Cc3ccc(F)cc3)CC2)c(Cl)c1)c1ccc(F)cc1 [TCMDC-133752],7.555
6,Cc1cc(C)c(-c2n[nH]c3c2C(c2cccc(Cl)c2)N(Cc2ccco2)C3=O)c(O)c1 (stereo not drawn) [TCMDC-125307],-65.67
7,O=C(Nc1ccccc1-c1nc2ccccc2s1)C(Cl)(Cl)Cl [TCMDC-123676],7.005
8,CNC(=O)c1cnc(Nc2ccc(OCC(O)CN(C)C)cc2)nc1Nc1cccc([N+](=O)[O-])c1 (stereo not shown) [TCMDC-141392],55.28
9,N#Cc1ccc2[nH]cc(-c3cn4cc(SC5CCCC5)ccc4n3)c2c1 [TCMDC-134705],-50.98
10,Cc1ncccc1C(=O)Nc1ccc(-c2cccc(-c3nc4c(C)cccc4[nH]3)c2)cc1 [TCMDC-136862],-37.31
11,c1cc(OCCN2CCCC2)ccc1CNC1CCN(CC2CCCCC2)CC1 [TCMDC-141656],42.11
12,Nc1nc(N)c2cc(S(=O)(=O)c3ccc4ccccc4c3)ccc2n1 [TCMDC-137192],3.776
13,O=C(CCCCCNC(=O)c1ccc(O)c(-c2ccc(Cl)c(Cl)c2)c1)NCCN1CCCC1 [TCMDC-140826],-20.01
14,O=C(Nc1ccc(-c2ccccc2)cc1)Nc1cccc(Cn2ncc(N3CCCNCC3)c(Cl)c2=O)c1 [TCMDC-141923],12.88
15,C/C=C1/CN2CC[C@H]1C[C@H]2[C@H](O)c1ccnc2ccc(OC)cc12 [TCMDC-138265],0.1494
16,CCN(CC)CCN(Cc1ccc(-c2ccc(C(F)(F)F)cc2)cc1)C(=O)Cn1c(CCc2c(F)cccc2F)nc(=O)c2ccccc21 [TCMDC-140950],87.94
17,NC(=Nc1nc(-c2ccccn2)cc2ccccc12)c1cccc(Cl)c1 [TCMDC-123745],62.24
18,Cc1[nH]c2ccc(O)cc2c1C1CCN(CC2CCN(C(=O)/C=C/c3ccc(Cl)c(Cl)c3)CC2)CC1 [TCMDC-140219],39.96
19,COc1cc([N+](=O)[O-])ccc1NC(=O)c1cc(Cl)ccc1O [TCMDC-124051],28.26
20,CC1(C)N=C(N)N=C(N)N1OCCNCc1ccc(Cl)cc1 [TCMDC-131628],11.83

row,Compound,% Inhibition [%]
1,CCCc1ccc(NC(=O)c2ccc(CN3CCCN(CC4CCCCC4)CC3)cc2)cc1 [TCMDC-136420],-21.41
2,CN1CCN(Cc2cc3cc(NC(=O)/C=C/c4cccc(Cl)c4)ccc3s2)CC1 [TCMDC-135630],-63.97
3,c1cn(-c2ccc(CNc3nccc(Nc4ccc(OCCN5CCOCC5)cc4)n3)cc2)cn1 [TCMDC-134665],13.33
4,CS(=O)(=O)CCNCc1nc(-c2ccc3ncnc(Nc4ccc(OCc5ccccc5)c(Cl)c4)c3c2)cs1 [TCMDC-138497],-10.86
5,CC(C)(CNCc1ccc(Cl)c(Cl)c1)c1nc(-c2ccc(Cl)c(O)c2)c(-c2ccncc2)[nH]1 [TCMDC-140688],78.8
6,O=S(=O)(c1cccc(C(F)(F)F)c1)N1CCC(CO)(Cc2cccc(C(F)(F)F)c2)CC1 [TCMDC-124606],41.83
7,CC(C)(C)NC(=O)c1ccc(Oc2ccc(OC(F)(F)F)cc2)c(NC(=O)C(C)(C)C)c1 [TCMDC-137270],-22.87
8,CC(C)(C)c1nn(-c2ccccc2)c2[nH]c(=O)c(CNCCc3ccccc3)cc12 [TCMDC-125381],14.37
9,CC(=O)Nc1ccc(OCCCCN(Cc2ccccc2OC(F)(F)F)c2ccc(C(F)(F)F)c(C#N)c2)c(Cl)c1 [TCMDC-132788],39.51
10,CC(C)(C)c1ccc(CN2CCC(CNC(=O)c3cc(-c4ccccc4Cl)cs3)C2)cc1 (stereo not shown) [TCMDC-134445],95.91
11,O=C(N[C@@H](CC1CCCCC1)C(=O)NCCN1CCCC1)c1ccc(O)c(-c2cccc(C(F)(F)F)c2)c1 [TCMDC-140811],39
12,Cc1cc(C)c(C(=O)Nc2ccc3nc(C)cc(N)c3c2)c(C)c1 [TCMDC-139379],-0.864
13,Cn1cccc1C(=O)Nc1cccc(-c2nn3ccccc3c2-c2ccnc(Nc3ccc4c(c3)OCCO4)n2)c1 [TCMDC-135663],-4.275
14,COc1cc(OC)c(OC)cc1CN1CCC2(CC1)CN(Cc1ccc(Cl)c(Cl)c1)C(=O)O2 [TCMDC-132175],23.65
15,COc1ccc(Oc2cnc(N)nc2N)c(C(C)C)c1 [TCMDC-132471],-12.02
16,COc1ccc(NS(=O)(=O)c2cccc(C(=O)Nc3ccc(C(F)(F)F)cc3)c2)cc1N1CCN(CC(C)C)CC1 [TCMDC-141780],-61.2
17,Cn1cncc1C(=O)Nc1ccc(-c2cccc(-c3nc4ccc(F)cc4[nH]3)c2)cc1 [TCMDC-137056],28.45
18,FC(F)(F)c1ccc2nc(-c3cccc(-c4ccc(CNCCc5ccncc5)cc4)c3)[nH]c2c1 [TCMDC-132845],-28.78
19,CCN(CC)c1ccc(C(c2ccc(N(CC)CC)cc2)c2cccc([N+](=O)[O-])c2)cc1 [TCMDC-131244],-3.754
20,COc1cccc(CCNc2nc(NCc3ccccc3)c3cc(OC)c(OC)cc3n2)c1 [TCMDC-135267],71.62
